# Source: PubChem (National Center for Advancing Translational Sciences (NCATS))
# HTT ATP protect: Huntington cell model cytoprotection by ATP luminescence; PC12 HTT-Q103 induced, cytoprotection, ATP luminescence, 40 h; Potency, µM (doses to about 56.4 µM), for inactives: cytoprotection (ATP increase), hits mostly activators; actives 0.14% (n = 230,000); AID 1471; active = well fitted curve in the direction sought with a large enough effect; inconclusive = small, poorly fitted or top-dose-only effect, or another doubt; inactive = no such curve, though single readings can be large; an effect the other way counts as inactive or inconclusive; also: % of control where 0% means no effect; nearly all actives have a fitted effect of over 45% in size
#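 Stable PC12 Q103-GFP cells in serum-supplemented, phenol red-free DMEM; induction by tebufenozide at 100 nM final; compound dose series; cell viability quantified luminescently from ATP.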
# JMJD2E inh: blocks human JMJD2E demethylase activity; Potency, µM (top dose mostly 57.1 µM), without a hit: at the highest dose activity change, negative = inhibition, actives largely listed as inhibitors; actives 1.6% (n = 230,000); AID 2147; JMJD2E catalytic domain, FDH-coupled NADH fluorescence (FDH is formaldehyde dehydrogenase);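 also: 0% = wells with enzyme and -100% = buffer wells without enzyme; nearly all actives have a fitted effect of over 50% in size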
# HPGD inh: inhibitors of human 15-hydroxyprostaglandin dehydrogenase (HPGD); purified HPGD, NADH fluorescence kinetic, PGE2 substrate; AID 894; actives 4.3% (n = 150,000); P15428; Potency, µM, for the others: top-dose activity change, negative = inhibition, actives largely listed as inhibitors; also: % is scaled to controls: 0 for no effect and ±100 for the full control effect
#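 20 nM HPGD preincubated 15 min at room temperature with compound in 50 mM Tris-HCl pH 8, 0.01% Tween 20. Started with 1 mM NAD+ and 30 uM prostaglandin E2; NADH fluorescence (360/450 nm) read 5 times over 30-s intervals, last minus first.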
# HttQ103 aggreg: inhibitors of mutant huntingtin aggregate formation in PC12 cells; Potency, µM (titrated, usually from 46.1 µM), for inactives: at the top dose activity change, negative = inhibition, hits mostly inhibitors; PC12 HttQ103-GFP aggregates, Acumen cytometry, 40 h; actives 1.1% (n = 220,000); active = well fitted curve in the direction sought with a large enough effect; inconclusive = small, poorly fitted or top-dose-only effect, or another doubt; inactive = no such curve, though single readings can be large; an effect the other way counts as inactive or inconclusive; also: % is scaled to controls: 0 for no effect and ±100 for the full control effect; nearly all actives have a fitted effect of over 60% in size
#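 PC12/HTTQ103-GFP, ecdysone-inducible; teb 100 nM; cpd qHTS titration; GFP aggregates read on laser cytometer, Ex 488/Em 500-530 nm.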
# Lamin A splicing: changes lamin A minigene splicing in HeLa cells; actives 0.01% (n = 200,000); Potency, µM (top dose mostly 46.1 µM), without a hit: top-dose ratio change, negative = inhibition, most hits filed as inhibitors; HeLa LMNA splicing GFP/RFP minigene ratio, 48 h; active = well fitted inhibition curve with a large enough effect in the signal ratio, with a control signal flat, not every such curve was filed as active; inconclusive = small, poorly fitted or top-dose-only effect, or effect the other way, or a change in a side signal; the % refers to the signal ratio; also: % is scaled to controls: 0 for no effect and ±100 for the full control effect
#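 Read-out is the ratio of GFP to DsRed2 object intensity, acquired by 488 nm laser-scanning cytometry on HeLa lamin A-EGFP minigene reporter cells. Compound incubation 48 hrs at 37 °C in Opti-MEM with 2% FBS; DMSO 0.5% final.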
# ALDH1A1 block: inhibitors of human aldehyde dehydrogenase 1A1. Purified ALDH1A1, NADH fluorescence, propionaldehyde substrate. Potency, µM (top dose mostly 75.3 µM), for inactives: top-dose activity, negative = inhibition, most hits filed as inhibitors. actives 7.3% (n = 220,000). AID 1030;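 also: plate controls were no enzyme wells and a reference inhibitor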
# Target sequence (P00352 whole entry, looked up): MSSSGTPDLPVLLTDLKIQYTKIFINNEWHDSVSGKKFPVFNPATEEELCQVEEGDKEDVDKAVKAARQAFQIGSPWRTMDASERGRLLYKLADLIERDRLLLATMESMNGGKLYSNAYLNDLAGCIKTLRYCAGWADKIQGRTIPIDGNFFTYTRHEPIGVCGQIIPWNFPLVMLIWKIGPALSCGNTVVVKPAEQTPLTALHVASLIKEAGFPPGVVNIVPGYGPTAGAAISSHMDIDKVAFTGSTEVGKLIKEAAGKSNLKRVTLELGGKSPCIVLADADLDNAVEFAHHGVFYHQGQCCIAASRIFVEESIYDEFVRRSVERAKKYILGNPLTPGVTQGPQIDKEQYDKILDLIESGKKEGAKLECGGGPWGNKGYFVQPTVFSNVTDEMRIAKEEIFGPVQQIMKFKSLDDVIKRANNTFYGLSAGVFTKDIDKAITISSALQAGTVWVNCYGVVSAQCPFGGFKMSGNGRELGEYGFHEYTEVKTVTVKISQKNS
# * marks the source's active call; other numbers are inactive results; ? = inconclusive; . = not tested or not shown; [ ] = dose if it differs, or a comment. Only some compounds are listed: those with a hit (about 9.2% of all), similar ones and a draw of the others. Unless noted, calls follow the shape of the dose curve; as a rule, active = well fitted inhibition curve with a large enough effect (not every such curve was filed as active); inconclusive = small, poorly fitted or top-dose-only effect, or another doubt; inactive = no such curve, though single readings can be large or run the other way. Potency is read from the fitted curve at half-maximal effect.
SMILES,HTT ATP protect,JMJD2E inh,HPGD inh,HttQ103 aggreg,Lamin A splicing,ALDH1A1 block
CC1(C)Cc2c(C#N)c(N3CCN(C(=O)c4ccccc4)CC3)nc(-c3ccco3)c2CS1,2.3%[10 µM],5.3%,?,-5.9%,-10.9%,0.9%
O=C(CSc1nc2cccnc2n1Cc1ccccc1)NC1CCCCC1,15.1%[1.9 µM],1.5%,?,-17.0%,-4.8%,?
Cc1cccc2cc(-c3ccccc3)c(-c3ccccc3)c[n+]12,.,?,-8.3%,17.8µM*,?,?
Cc1ccc(S(=O)(=O)NC(CC(=O)N2CCOCC2)c2ccco2)cc1 (stereo not drawn),-4.7%[10 µM],2.6%,-9.8%,4.8%,?,12.6µM*
CC(=O)Nc1ccccc1P(=O)(c1ccccc1)c1ccccc1OC(C)=O (stereo not drawn),-4.4%[10 µM],8.4%,.,-5.7%[9.22 µM],.,.
COc1nc(-c2cccc([N+](=O)[O-])c2)nc2ccccc12,1.0%[10 µM],-1.0%,.,-11.8%[9.22 µM],.,.
COc1cccc(-n2nnnc2SCC(=O)N2CCCc3ccccc32)c1,-9.2%,1.8%,-12.8%,7.4%[9.22 µM],-3.7%,5.62µM*
CCOC(=O)c1ccc(N2CC3=C(C2=O)C(c2ccc(OC)cc2)NC(=O)N3C)cc1 (stereo not drawn),.,.,.,.,-2.0%[46 µM],.
c1ccc(Cn2ccnc2SCc2nnc(-c3ccccc3)o2)cc1,-1.6%,3.6%,25.1µM*,?,?,-11.3%
O=C(Nc1cccc(C(=O)OCc2cc(=O)n3nc(C4CC4)sc3n2)c1)c1ccc(F)cc1,.,.,.,.,9.5%[46 µM],.
Cc1c(N=C2NN=C(c3ccc(Cl)cc3)CS2)c(=O)n(-c2ccccc2)n1C,-8.5%,-4.0%,.,4.5%,10.1%[46 µM],17.8µM*
CC1CN(C(=O)c2cc3cc([N+](=O)[O-])ccc3oc2=O)CC(C)O1 (stereo not drawn),-1.3%[10 µM],-9.7%,.,7.1%[9.22 µM],?,?
COn1c(C)c(C(C)=O)c2c3nonc3ccc21,5.6%,?,-25.2%,35.5µM*,20.5%,?
CN(C)c1ccc(/C=N/N=C/c2ccccc2O)cc1,2.1%[10 µM],-2.0%,-7.2%,-4.9%,-6.0%,12.6µM*
CC(=O)OC[C@@H]1O[C@H](C/C=N\O[C@@H]2O[C@H](COC(C)=O)[C@@H](OC(C)=O)[C@H](OC(C)=O)[C@H]2OC(C)=O)C=C[C@@H]1OC(C)=O,?,.,.,.,.,3.6%[13.5 µM]
COc1ccc2[nH]c(C)c(CCN(Cc3cccs3)C(=S)Nc3ccc(F)cc3)c2c1,2.1%[10 µM],?,-16.7%,?,?,17.8µM*
CC(C)(C)OC(=O)N[C@@H](Cc1ccccc1)C(=O)NCC1CCC(C(=O)O)CC1 (stereo partly drawn),28.0%[10 µM],1.8%,.,9.0%[9.22 µM],.,.
O=S(=O)(Nc1nc2c(s1)CCCC2)c1ccc(F)cc1,22.1%,-1.4%,-1.3%,?,-14.1%,?
Cc1ccc(-c2csc3ncnc(Oc4ccc5c(C)cc(=O)oc5c4)c23)cc1,.,?,?,-2.0%,?,-1.0%
Cc1noc(C)c1COc1ccc(C(=O)OCC(=O)NCc2ccccc2Cl)cc1,14.2%[10 µM],-4.8%,-13.1%,-3.4%,-10.1%,-6.1%
COc1cccc(-n2nnc3c(=O)n(Cc4cccc(F)c4)cnc32)c1,-6.3%,?,14.1µM*,-7.8%[9.22 µM],20.3%,4.3%
CCOCc1cnc(C)nc1NCC(=O)c1c(C)n(C)c2ccc(OC)cc12,-7.9%[10 µM],-12.0%,-6.8%,-13.7%,13.1%,31.6µM*
COc1ccc(N=C/C=C2/C=C(c3ccccc3)OC(C)(C)O2)cc1,.,-9.2%,.,.,?,1.41µM*
O=C(Oc1ccc(OC(=O)c2ccco2)c(S(=O)(=O)c2ccc(Br)cc2)c1)c1ccco1,-13.6%,8.1%,28.2µM*,11.2%,?,?
Cc1ccc(N=Nc2c(O)c(S(=O)(=O)O)cc3cc(S(=O)(=O)O)ccc23)c(C)c1,-10.6%[10 µM],.,-7.7%,.,.,?
COc1cccc(CNC(=O)Cn2c(=O)oc3cc(S(=O)(=O)N4CCCCCC4)ccc32)c1,.,.,.,.,9.0%[46 µM],.
